For test [1], the target named is Peroxisome proliferator-activated receptor gamma (Homo sapiens) (UniProt P37231). The experiment in a line: qHTS assay for small molecule agonists of peroxisome proliferator-activated receptor gamma signaling (AID 588536; active = well fitted curve in the direction sought with a large enough effect in the signal ratio, with a control signal flat, not every such curve was filed as active; the % refers to the signal ratio;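 also: 0% = DMSO basal wells and 100% = rosiglitazone at 2 µM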). In a few lines:
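Cells were plated and held 6–6.5 h at 37 C, then compounds were added as a titration series. After a further 16 h, CCF4 dye was loaded for 2 h at room temperature and emission at 460/530 nm recorded.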
On the technique in general: Quantitative high-throughput screening tests each substance at several concentrations.

The target in test [2] is Vitamin D3 receptor (Homo sapiens) (UniProt P11473). The experiment in a line: qHTS assay for small molecule antagonists of vitamin D receptor signaling (AID 588541).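 Also: receptor activated by calcitriol during compound treatment; series mostly up to about 77 µM; % is scaled to controls: 0 for no effect and ±100 for the full control effect.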 An outline of the steps:
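VDR-UAS-bla HEK293T cells in 2% charcoal-stripped FBS were stimulated with 1-alpha,25-dihydroxyvitamin D3 (3 nM final) plus compound for 16 h at 37 C. The beta-lactamase CCF4 readout was normalized to 50 nM agonist and DMSO, and Hill fits gave IC50.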

Test [3] has the same target. The experiment in a line: qHTS assay for small molecule agonists of vitamin D receptor signaling (AID 588543).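 Also: 0% = DMSO basal and 100% = reference agonist control.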 An outline of the steps:
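β-lactamase reporter, VDR-UAS-bla HEK293T, agonist mode. Cells plated 5 h at 37 °C, compound titration 16 h at 37 °C, CCF4 dye 2 h RT, ratio 460/530 nm. Hill fit → EC50, efficacy vs 50 nM 1α,25-(OH)2D3.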

Test [4] is described as follows: qHTS assay for small molecule agonists of retinoid X receptor alpha signaling (AID 588544). To be noted: HEK293T RXRa-UAS-bla, beta-lactamase reporter, 18 h; 530 nm emission.
Test [5] has as its target Retinoic acid receptor RXR-alpha (Homo sapiens) (UniProt P19793). Described as above.
For test [6], the target named is Thyroid hormone receptor beta (Homo sapiens) (UniProt P10828). As to the kind of experiment: qHTS assay for small molecule agonists of thyroid hormone receptor beta signaling (AID 588545). In a few lines:
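HEK 293 TR-UAS-bla; agonist mode; 18 hrs, 37 C; CCF4, ex 405/em 460 and 530 nm; norm. T3 10 nM = 100%, DMSO = 0%; Hill fit → EC50, efficacy.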

Test [7] can be described thus: qHTS assay for small molecule antagonists of retinoid X receptor alpha signaling (AID 588546; active = well fitted inhibition curve with a large enough effect in the signal ratio, with a control signal flat, not every such curve was filed as active; the % refers to the signal ratio;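 also: cells stimulated with 9-cis-retinoic acid as agonist; % is scaled to controls: 0 for no effect and ±100 for the full control effect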). To be noted: HEK293T RXRa-UAS-bla, beta-lactamase ratio, antagonist mode; measured here: W530 green channel, cytotoxicity proxy. In a few lines: (§1)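 Beta-lactamase reporter inhibition, read as CCF4 fluorescence ratio (ex 405, em 460/530 nm) after 2 h at RT. HEK293T UAS-bla cells, 2500/well, were stimulated with 9-cis-RA at 500 or 100 nM final alongside test compound for 18 h at 37 C.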

The target in test [8] is Retinoic acid receptor RXR-alpha (Homo sapiens) (UniProt P19793). Described as above. To be noted: HEK293T RXRa-UAS-bla, beta-lactamase ratio, antagonist mode. In a few lines: as §1
For test [9], the target named is Thyroid hormone receptor beta (Homo sapiens) (UniProt P10828). As to the kind of experiment: qHTS assay for small molecule antagonists of thyroid hormone receptor beta signaling (AID 588547; active = well fitted inhibition curve with a large enough effect in the signal ratio, with a control signal flat, not every such curve was filed as active; the % refers to the signal ratio;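 also: cells stimulated with 0.4 nM T3 agonist during compound exposure; series mostly up to about 77 µM; % is scaled to controls: 0 for no effect and ±100 for the full control effect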). As to conditions: TR-UAS-bla HEK293, beta-lactamase ratio, antagonist mode, 18 h. An outline of the steps:
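TR-UAS-bla GripTite HEK293 cells in 2% charcoal/dextran FBS medium; compounds 0.59 nM to 92 uM with T3 at 0.4nM final, 18 h at 37 C. Beta-lactamase read by CCF4 fluorescence (460/530 nm); Hill fits gave IC50 and efficacy.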

The target in test [10] is Voltage-gated inwardly rectifying potassium channel KCNH2 (Homo sapiens) (UniProt Q12809). The experiment in a line: qHTS Assay for Small Molecule Inhibitors of the Human hERG Channel Activity (AID 588834; active = well fitted curve in the direction sought with a large enough effect; an effect the other way counts as inactive or inconclusive;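 also: lower thallium flux fluorescence means stronger hERG block; nearly all actives have a fitted effect of over 50% in size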; also: potency is read from the fitted curve at half-maximal effect). In a few lines: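 Thallium-flux (FluxOR) read-out on FDSS: fluorescence read 10 s before and 2 min after stimulation buffer. hERG-BacMam-transduced U2OS cells, compound exposure about 10 min. AC50 by standard Hill equation.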

The target in test [11] is Luciferin 4-monooxygenase (Photinus pyralis) (UniProt P08659). As to the kind of experiment: Biochemical firefly luciferase enzyme assay for NPC (AID 624030; active = well fitted curve in the direction sought with a large enough effect; an effect the other way counts as inactive or inconclusive;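 also: purified P. pyralis luciferase at 10 nM with luciferin and ATP substrate; series mostly up to about 59 µM; 0% = DMSO and -100% = full luciferase inhibition by PTC124 control; nearly all actives have a fitted effect of over 70% in size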). An outline of the steps: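 Purified P. pyralis luciferase at 10 nM in 50 mM Tris Acetate (final), luminescence read within 5 minutes of enzyme addition to compounds. Activity normalised to PTC124 versus DMSO; concentration-response curves classed by r2, magnitude and activity.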

Test [12] in a line: S16 Schwann cell viability assay (CellTiter-Glo assay) (AID 624031; active = well fitted curve in the direction sought with a large enough effect; an effect the other way counts as inactive or inconclusive;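 also: series mostly up to about 58 µM; plate controls were DMSO-treated cells for no effect and cell-free wells for full effect; nearly all actives have a fitted effect of over 70% in size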). An outline of the steps: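 Untransfected S16 rat Schwann cells; compound 24 h, 37 °C/5% CO2; CellTiter-Glo ATP luminescence. % activity vs no-cell wells and DMSO controls (0%); concentration-effect curves classed by r2, response magnitude, activity.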
On the technique in general: ATP-based viability assays read luminescence as a measure of living cells.

Test [13] is described as follows: S16 Schwann cell PMP22 intronic element firefly luciferase assay (AID 624032; active = well fitted curve in the direction sought with a large enough effect; an effect the other way counts as inactive or inconclusive; also: nearly all actives have a fitted effect of over 30% in size; also: potency is read from the fitted curve at half-maximal effect). An outline of the steps:
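Rat S16 Schwann cells stably carrying firefly luciferase driven by a PMP22 intronic element, in 10% FBS, treated 24 h at 37 C. ONE-Glo luminescence normalized to PTC124 control and DMSO (0%); curves classed by r2, magnitude and activity.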

Test [14] in a line: qHTS assay for small molecule antagonists of peroxisome proliferator-activated receptor delta signaling (AID 588535; active = well fitted inhibition curve with a large enough effect in the signal ratio, with a control signal flat, not every such curve was filed as active; the % refers to the signal ratio;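 as to max response: cells co-treated with a PPAR-delta agonist as stimulator during compound exposure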). As to conditions: HEK293T PPARd-UAS-bla, beta-lactamase FRET ratio, 18 h; 460 nm channel. An outline of the steps:
(§2)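 Beta-lactamase reporter read-out (405 nm excitation, 460/530 nm emission) after CCF4 loading for 2 hrs at RT. HEK293T PPAR-delta-UAS-bla cells, 2% charcoal/dextran FBS, compounds for 18 hrs at 37 C. Hill fit gave IC50 and efficacy.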

Test [15] has as its target Peroxisome proliferator-activated receptor delta (Homo sapiens) (UniProt Q03181). Described as above. An outline of the steps:
as §2

Test [16] in a line: S16 Schwann cell PMP22 intronic element beta-lactamase assay (AID 624044). Also: nearly all actives have a fitted effect of over 15% in size. Also: potency is read from the fitted curve at half-maximal effect. In a few lines: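 Beta-lactamase reporter under a PMP22 intronic regulatory element in stable S16 rat Schwann cells; 24 h compound exposure. 460 nm blue signal normalized between DMSO (0%) and potassium clavulanate, with 535 nm FRET tracking viability; curves classed by r2 and response.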

The structures appear in SMILES notation. Values joined by “and” are separate entries in the source; they are usually repeats but may differ in a detail not shown here. Identical values can stand only once. Records with an inconclusive call do not appear. The source holds several records for some structures; these can differ, active in one and inactive in another. Active and inactive are the calls of the source. Unless noted, calls follow the shape of the full dose curve.

Chain of Retinoic acid receptor RXR-alpha (Homo sapiens) (P19793 whole entry, looked up): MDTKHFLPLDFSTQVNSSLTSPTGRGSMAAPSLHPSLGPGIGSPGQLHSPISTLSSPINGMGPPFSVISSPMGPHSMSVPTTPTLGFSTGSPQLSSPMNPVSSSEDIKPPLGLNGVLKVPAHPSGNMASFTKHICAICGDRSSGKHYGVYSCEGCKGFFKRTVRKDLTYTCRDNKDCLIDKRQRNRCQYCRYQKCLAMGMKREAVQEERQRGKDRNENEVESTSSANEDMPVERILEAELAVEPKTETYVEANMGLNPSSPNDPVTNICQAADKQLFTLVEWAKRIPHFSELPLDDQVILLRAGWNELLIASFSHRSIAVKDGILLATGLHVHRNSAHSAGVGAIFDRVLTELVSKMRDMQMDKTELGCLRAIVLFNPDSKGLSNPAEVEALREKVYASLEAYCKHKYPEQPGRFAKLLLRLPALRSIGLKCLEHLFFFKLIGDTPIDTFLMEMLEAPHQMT
Chain of Peroxisome proliferator-activated receptor delta (Homo sapiens) (Q03181 whole entry, looked up): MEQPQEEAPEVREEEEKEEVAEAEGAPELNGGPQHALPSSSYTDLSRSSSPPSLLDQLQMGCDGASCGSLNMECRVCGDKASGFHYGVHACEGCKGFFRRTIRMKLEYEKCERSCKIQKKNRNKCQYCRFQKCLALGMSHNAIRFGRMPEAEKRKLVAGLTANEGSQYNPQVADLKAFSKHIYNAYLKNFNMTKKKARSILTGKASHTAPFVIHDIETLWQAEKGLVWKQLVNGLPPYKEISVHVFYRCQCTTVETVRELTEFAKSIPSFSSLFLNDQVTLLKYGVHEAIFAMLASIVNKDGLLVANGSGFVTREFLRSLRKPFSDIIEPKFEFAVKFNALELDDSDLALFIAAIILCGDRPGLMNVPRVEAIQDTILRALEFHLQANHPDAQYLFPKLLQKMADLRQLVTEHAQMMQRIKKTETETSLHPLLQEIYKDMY
Chain of Voltage-gated inwardly rectifying potassium channel KCNH2 (Homo sapiens) (Q12809 whole entry, looked up): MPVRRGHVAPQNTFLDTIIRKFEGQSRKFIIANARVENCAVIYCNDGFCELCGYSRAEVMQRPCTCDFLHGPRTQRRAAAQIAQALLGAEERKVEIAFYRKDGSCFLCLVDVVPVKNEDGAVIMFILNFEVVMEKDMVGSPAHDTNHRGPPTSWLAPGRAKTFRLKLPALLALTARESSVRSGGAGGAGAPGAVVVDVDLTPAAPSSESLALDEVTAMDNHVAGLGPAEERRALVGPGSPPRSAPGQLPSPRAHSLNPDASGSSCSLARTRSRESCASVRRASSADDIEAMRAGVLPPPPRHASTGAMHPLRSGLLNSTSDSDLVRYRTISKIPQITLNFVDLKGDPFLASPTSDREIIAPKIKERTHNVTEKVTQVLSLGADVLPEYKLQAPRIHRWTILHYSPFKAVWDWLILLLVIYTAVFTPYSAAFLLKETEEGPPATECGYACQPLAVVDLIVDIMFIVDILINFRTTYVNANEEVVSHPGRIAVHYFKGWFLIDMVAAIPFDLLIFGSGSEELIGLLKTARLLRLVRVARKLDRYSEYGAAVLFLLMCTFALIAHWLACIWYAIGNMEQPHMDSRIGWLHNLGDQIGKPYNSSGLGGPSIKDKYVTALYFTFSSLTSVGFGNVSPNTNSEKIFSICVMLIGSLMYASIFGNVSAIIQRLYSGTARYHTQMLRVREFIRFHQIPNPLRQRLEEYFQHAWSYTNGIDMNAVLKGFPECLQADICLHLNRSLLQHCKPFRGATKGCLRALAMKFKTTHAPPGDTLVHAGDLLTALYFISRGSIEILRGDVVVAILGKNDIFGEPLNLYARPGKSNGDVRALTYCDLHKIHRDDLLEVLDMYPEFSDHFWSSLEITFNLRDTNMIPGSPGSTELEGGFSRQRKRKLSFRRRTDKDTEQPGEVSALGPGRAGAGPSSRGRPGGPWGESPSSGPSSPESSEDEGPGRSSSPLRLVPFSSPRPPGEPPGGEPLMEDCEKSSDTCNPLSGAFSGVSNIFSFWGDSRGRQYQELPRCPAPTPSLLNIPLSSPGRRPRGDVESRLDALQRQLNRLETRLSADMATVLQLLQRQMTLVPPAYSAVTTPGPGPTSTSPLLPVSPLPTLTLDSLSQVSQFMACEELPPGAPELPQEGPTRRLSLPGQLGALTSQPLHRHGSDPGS
Chain of Peroxisome proliferator-activated receptor gamma (Homo sapiens) (P37231 whole entry, looked up): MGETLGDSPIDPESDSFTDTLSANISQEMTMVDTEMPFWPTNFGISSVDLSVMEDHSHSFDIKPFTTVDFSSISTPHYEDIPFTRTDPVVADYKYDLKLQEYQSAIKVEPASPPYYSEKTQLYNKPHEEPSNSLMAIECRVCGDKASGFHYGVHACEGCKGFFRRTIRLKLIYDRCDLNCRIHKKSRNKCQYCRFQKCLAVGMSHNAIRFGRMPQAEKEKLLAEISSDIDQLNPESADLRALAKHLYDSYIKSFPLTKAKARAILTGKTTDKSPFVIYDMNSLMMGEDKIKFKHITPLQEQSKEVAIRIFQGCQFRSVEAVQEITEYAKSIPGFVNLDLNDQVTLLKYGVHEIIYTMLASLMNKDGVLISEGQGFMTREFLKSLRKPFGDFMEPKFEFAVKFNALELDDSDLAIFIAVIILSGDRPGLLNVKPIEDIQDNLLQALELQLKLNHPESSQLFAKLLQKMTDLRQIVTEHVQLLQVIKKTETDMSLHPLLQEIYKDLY
Chain of Vitamin D3 receptor (Homo sapiens) (P11473 whole entry, looked up): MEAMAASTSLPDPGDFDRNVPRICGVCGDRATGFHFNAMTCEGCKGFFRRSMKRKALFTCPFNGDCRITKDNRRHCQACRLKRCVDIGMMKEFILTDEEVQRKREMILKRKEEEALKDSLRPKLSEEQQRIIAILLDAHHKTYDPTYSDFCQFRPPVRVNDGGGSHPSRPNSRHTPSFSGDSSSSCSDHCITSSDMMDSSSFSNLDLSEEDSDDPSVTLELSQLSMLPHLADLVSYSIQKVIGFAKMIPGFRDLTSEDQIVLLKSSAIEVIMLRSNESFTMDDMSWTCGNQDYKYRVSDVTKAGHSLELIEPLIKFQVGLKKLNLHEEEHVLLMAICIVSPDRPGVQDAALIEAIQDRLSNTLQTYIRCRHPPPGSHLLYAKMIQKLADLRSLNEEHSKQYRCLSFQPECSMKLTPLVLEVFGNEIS
Chain of Luciferin 4-monooxygenase (Photinus pyralis) (P08659 whole entry, looked up): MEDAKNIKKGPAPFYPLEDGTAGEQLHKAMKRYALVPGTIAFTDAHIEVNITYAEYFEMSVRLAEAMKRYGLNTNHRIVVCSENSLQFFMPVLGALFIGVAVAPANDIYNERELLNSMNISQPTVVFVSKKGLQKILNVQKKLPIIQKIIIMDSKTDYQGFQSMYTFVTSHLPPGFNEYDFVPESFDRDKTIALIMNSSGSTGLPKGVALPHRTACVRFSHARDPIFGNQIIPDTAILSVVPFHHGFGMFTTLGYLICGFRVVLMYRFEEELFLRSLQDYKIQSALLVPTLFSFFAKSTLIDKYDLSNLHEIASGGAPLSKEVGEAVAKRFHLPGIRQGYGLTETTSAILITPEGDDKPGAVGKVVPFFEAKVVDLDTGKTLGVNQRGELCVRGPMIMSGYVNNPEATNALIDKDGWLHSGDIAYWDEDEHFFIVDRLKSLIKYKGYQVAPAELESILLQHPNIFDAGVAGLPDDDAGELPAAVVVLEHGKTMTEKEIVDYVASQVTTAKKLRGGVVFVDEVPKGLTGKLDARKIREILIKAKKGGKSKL
Chain of Thyroid hormone receptor beta (Homo sapiens) (P10828 whole entry, looked up): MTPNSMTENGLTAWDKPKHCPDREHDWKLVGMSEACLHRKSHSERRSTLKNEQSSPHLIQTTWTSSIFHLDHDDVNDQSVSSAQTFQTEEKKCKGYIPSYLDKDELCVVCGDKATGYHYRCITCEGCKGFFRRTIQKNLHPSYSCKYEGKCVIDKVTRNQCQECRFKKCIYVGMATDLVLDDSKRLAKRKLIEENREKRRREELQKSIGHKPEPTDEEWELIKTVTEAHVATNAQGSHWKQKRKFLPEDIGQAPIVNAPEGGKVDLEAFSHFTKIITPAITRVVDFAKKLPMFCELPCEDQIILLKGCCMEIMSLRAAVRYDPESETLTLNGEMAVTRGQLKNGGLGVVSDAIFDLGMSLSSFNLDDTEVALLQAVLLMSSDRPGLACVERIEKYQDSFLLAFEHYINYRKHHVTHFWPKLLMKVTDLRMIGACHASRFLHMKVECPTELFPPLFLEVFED

Take `CCOc1ccc(NC(C)=O)cc1`: the outcome in test [1], in test [3], in [5] and in test [6] was inactive. The Potency result in [2], in test [10], in test [11], in [12] and in test [13] was “inactive” in each case. Also, the max response in [4] is 2.99% and -14.4%; in test [7], -2.9% and -4.43%; in test [8], -12.1% (inactive) and 5.41% (inactive). For the same compound, the activity change % (negative = inhibition) in test [9] was 4.97% (inactive).

In the case of `CCCCCCCCOc1ccc(C(=O)c2ccccc2)c(O)c1`, the max response is 16.2% in [14], -1.02% in test [4], -13.7% in test [7] and -18.6% (inactive) in test [8]. In addition, the compound was called inactive in test [15], in [1], in test [3], in test [5] and in test [6]. Moreover, the Potency result in test [2], in test [10], in test [11] and in [12] was “inactive” each time. In addition, the activity change % (negative = inhibition) in [9] was -1.54% (inactive).

`Cc1cn([C@H]2C[C@H](F)[C@@H](CO)O2)c(=O)[nH]c1=O`: the Potency result in [10] is “inactive”.

Turning to `CC1(COc2ccc(CC3SC(=O)NC3=O)cc2)CCCCC1` (stereo not drawn), in test [6], the result was inactive. Further, the max response in test [7] is 20.2%; in [8], -22.1% (inactive). In addition, the activity change % (negative = inhibition) in [9] is -31.9% (inactive). Besides, the Potency result in test [12], in test [13] and in [16] was “inactive” in each case.

Take `C=C[C@@]1(C)CC(=O)[C@]2(O)[C@@]3(C)[C@@H](O)CCC(C)(C)[C@@H]3[C@H](O)[C@H](OC(C)=O)[C@@]2(C)O1`: the Potency result in test [2] and in [10] was “inactive” each time. For the same compound, the outcome in [3] and in [6] was inactive. The activity change % (negative = inhibition) in test [9] is 10.4% (inactive). In addition, the figures for the Potency in test [13] and in test [16] were 361 nM (active) and 707 nM (active), respectively.

For `CCOc1ccccc1C(N)=O`, the max response in test [14] is -16.5%; in test [4], -15.7%; in test [7], -1.33%; in test [8], 0.966% (inactive). Also, the outcome in test [15], in test [1], in [3] and in test [5] was inactive. The Potency entry in [2], in test [10], in test [11], in test [12] and in test [13] was “inactive” each time. Moreover, the activity change % (negative = inhibition) in test [9] is 7.81% (inactive).

For the compound `CCCCC(CC)COC(=O)c1ccc(N(C)C)cc1` (stereo not drawn), the max response in [14] is 0.453% and -4.75%; in test [4], -13.5%; in [7], -15.4% and -7.64%; in [8] it was -1.36% (inactive) and 6.53% (inactive). Moreover, the call in test [15], in test [1], in test [3], in test [5] and in test [6] was inactive. Also, the Potency entry in [2], in test [11], in test [12], in test [13] and in test [16] was “inactive” throughout. Also, the activity change % (negative = inhibition) in test [9] is -0.537% (inactive) and 3.83% (inactive). Besides, the Potency entry in test [10] is “inactive and 28.2 µM (active)”.

Consider `COc1cc([C@H]2Oc3cc([C@H]4Oc5cc(O)cc(O)c5C(=O)[C@@H]4O)ccc3O[C@@H]2CO)ccc1O`, for which the Potency entry in test [2], in test [10], in test [12] and in test [16] was “inactive” throughout. Moreover, the compound was called inactive in test [3].

`COc1ccc(C(=O)c2ccccc2)c(O)c1`: the max response in [14] is -3.7% and 9.95%; in [7], 4.73% and -13.9%; in test [8] it was -9.82% (inactive) and -18.3% (inactive). Besides, the compound was classed as inactive in test [15], in test [1] and in test [6]. The activity change % (negative = inhibition) in [9] is -24% (inactive) and 5.53% (inactive). Besides, the Potency in test [10] was 35500 nM (active). The Potency entry in test [12] and in test [13] was “inactive” throughout.

For `CO[C@H]1C=CO[C@@]2(C)Oc3c(C)c(O)c4c(O)c(c(/C=N/N5CCN(C)CC5)c(O)c4c3C2=O)NC(=O)/C(C)=C\C=C[C@H](C)[C@H](O)[C@@H](C)[C@@H](O)[C@@H](C)[C@H](OC(C)=O)[C@@H]1C`, the Potency entry in [10] is “inactive”.

(Values after PubChem BioAssay (NCATS).)
